Data on 8 compounds can be found in PubChem BioAssay.

Molecules are shown by their SMILES. Activity calls are given as the source filed them.

Experiment [1] is described as follows: compound effects on differentiated 3T3-L1 adipocyte viability – cell-based, 3T3-L1 adipocytes, calcein-AM fluorescence, 48 h, basal, profiling panel (AID 1163). The following applies: 3T3-L1 adipocytes viability, higher = more signal.
Experiment [2] is described as follows: compound effects on hepatocellular carcinoma cell viability – HepG2, calcein-AM fluorescence, 48 h, basal, profiling panel (AID 1164). The note with it: higher = more signal.
Experiment [3] in a line: compound effects on multiple myeloma cell viability – MM1S, calcein-AM fluorescence, 48 h, basal, profiling panel (AID 1165).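 Note: viability of MM1S multiple myeloma cells under basal unstimulated conditions.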 The note with it: higher = more signal.
A short description of experiment [4]: calcein-AM signal in unstimulated myeloma cells – cell-based, calcein-AM fluorescence, 48 h, PK04 Diversity Set, profiling panel (AID 1166).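 Note: cells grown under basal conditions without added stimulus.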 The note with it: RPMI8226 myeloma viability, higher = more signal.
Experiment [5] in a line: JC-1 mitochondrial signal, unstimulated HepG2 cells – cell-based, JC-1 fluorescence, 24 h, 100 nL compound, profiling panel (AID 1167). The note with it: HepG2 mitochondrial potential, higher = more signal.
Experiment [6] in a line: JC-1 mitochondrial signal, unstimulated adipocytes – cell-based, JC-1 fluorescence, 3T3-L1 adipocytes, 24 h, 100 nL compound, profiling panel (AID 1168). The following applies: JC-1 mitochondrial fluorescence, higher = more signal, called active from +8 up or from −8 down.
Experiment [7] can be described thus: JC-1 mitochondrial signal, unstimulated myeloma cells – cell-based, JC-1 fluorescence, RPMI8226, 24 h, 100 nL compound, profiling panel (AID 1169). The following applies: JC-1 mitochondrial potential fluorescence, higher = more signal.
Experiment [8] in a line: JC-1 mitochondrial signal, unstimulated MM1S myeloma – cell-based, JC-1 fluorescence, 24 h, 100 nL compound, profiling panel (AID 1170). The following applies: MM1S mitochondrial potential, higher = more signal.
Experiment [9] can be described thus: resazurin metabolic signal in A549 cells – cell-based, resazurin fluorescence, 24 h, PK04 Diversity Set, profiling panel (AID 1171). The note with it: A549 viability, higher = more signal, called active from +8 up or from −8 down. In general terms: Alamar Blue is a resazurin reagent that responds to reducing activity.
The nature of experiment [10]: resazurin metabolic signal in HepG2 cells – cell-based, resazurin fluorescence, 24 h, PK04 Diversity Set, profiling panel (AID 1172). The following applies: HepG2 viability, higher = more signal.
The nature of experiment [11]: budding yeast growth changes without added modifier – OD600, strain BY4716, 24 h, basal condition, primary screen (AID 1173). The note with it: S. cerevisiae BY4716 growth, OD600, 24 h; higher = more signal, called active from +8 up or from −8 down.
Experiment [12] in a line: viability profiling in MM1S myeloma cells – cell-based, resazurin fluorescence, basal, 24 h, PK04 Diversity Set, profiling panel (AID 1174). The following applies: higher = more signal, called active from +8 up or from −8 down.
Experiment [13] concerns the target Dihydroorotate dehydrogenase (quinone), mitochondrial (Plasmodium falciparum (isolate 3D7)) (UniProt Q08210). Description: inhibition of P. falciparum DHODH – biochemical, C-terminal His tag, absorbance 600 nm, primary screen (AID 1175).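 Note: recombinant parasite enzyme with a five histidine tag at its C terminus.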 The following applies: PfDHODH enzyme, DCIP absorbance 600 nm; higher = more signal, called active from +8 up or from −8 down.
A short description of experiment [14]: growth modulation of vineyard yeast isolate – strain RM11-1a, OD600, basal, 24 h, primary screen (AID 1177).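 Note: cultures grown under basal conditions with no added stressor.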 The note with it: S. cerevisiae RM11-1a growth, OD600, 24 h; higher = more signal, called active from +8 up or from −8 down.
Experiment [15] is described as follows: growth of efflux-deficient E. coli DRC39 – strain DRC39, OD650, 24 h, E. coli filamentation inducers, primary screen (AID 1178).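 Note: growth measured as culture turbidity by optical density at 650 nm.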 The following applies: E. coli DRC39 acrAB, higher = more signal, called active from +8 up or from −8 down.
Experiment [16] can be described thus: growth of efflux-deficient E. coli DRC39 – strain DRC39, OD650, 48 h, E. coli filamentation inducers, primary screen (AID 1179).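 Note: screen aims at cell division blockers that make cells filament.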 The following applies: E. coli DRC39 delta-acrAB growth, higher = more signal, called active from +8 up or from −8 down.
Experiment [17] is described as follows: viability profiling in RPMI8226 myeloma cells – cell-based, resazurin fluorescence, basal, 24 h, PK04 Diversity Set, profiling panel (AID 1180).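 Note: RPMI8826 multiple myeloma cell line at 5000 cells per well.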 The following applies: higher = more signal.
In experiment [18] the target is E3 ubiquitin-protein ligase XIAP (Homo sapiens) (UniProt P98170). Nature of the experiment: small molecules binding XIAP protein – biophysical, small-molecule microarray, fluorescence 635 nm, primary screen (AID 1181).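 Note: score merges 667 nm emission and signal to noise over triplicate slides.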 The note with it: higher = more signal.
E3 ubiquitin-protein ligase XIAP (Homo sapiens), sequence (P98170 whole entry, looked up, the tested form may be a part): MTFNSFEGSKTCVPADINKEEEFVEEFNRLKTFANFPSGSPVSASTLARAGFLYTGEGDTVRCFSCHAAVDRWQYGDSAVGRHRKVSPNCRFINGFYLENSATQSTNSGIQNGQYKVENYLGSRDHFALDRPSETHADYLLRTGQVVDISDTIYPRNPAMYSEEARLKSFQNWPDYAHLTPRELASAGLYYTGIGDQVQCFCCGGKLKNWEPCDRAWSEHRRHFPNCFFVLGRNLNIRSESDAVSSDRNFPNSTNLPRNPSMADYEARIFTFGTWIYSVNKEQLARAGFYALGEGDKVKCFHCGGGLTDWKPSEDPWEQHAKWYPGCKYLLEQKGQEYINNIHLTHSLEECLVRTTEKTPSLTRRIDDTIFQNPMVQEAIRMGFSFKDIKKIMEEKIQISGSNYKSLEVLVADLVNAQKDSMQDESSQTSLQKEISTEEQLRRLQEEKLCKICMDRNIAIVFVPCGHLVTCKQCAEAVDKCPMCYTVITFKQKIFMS
Experiment [19] concerns XIP peptide (Xip251-270) binding. Description: XIP fragment 251-270 binding compounds – biochemical, small-molecule microarray, fluorescence 635/667 nm, 0.1 µg/mL protein, primary screen (AID 1182). The following applies: fluorescent protein binding, 635 nm, higher = more signal, called active from +8 up or from −8 down.
Another experiment concerns XIP peptide (Xip251-270). Description: compounds binding XIP fragment 251-270 – biochemical, small-molecule microarray, fluorescence 635/667 nm, 0.5 µg/mL protein, primary screen (AID 1183). The following applies: fluorescence 635 nm, higher = more signal.

Dihydroorotate dehydrogenase (quinone), mitochondrial (Plasmodium falciparum (isolate 3D7)), sequence (Q08210 whole entry, looked up): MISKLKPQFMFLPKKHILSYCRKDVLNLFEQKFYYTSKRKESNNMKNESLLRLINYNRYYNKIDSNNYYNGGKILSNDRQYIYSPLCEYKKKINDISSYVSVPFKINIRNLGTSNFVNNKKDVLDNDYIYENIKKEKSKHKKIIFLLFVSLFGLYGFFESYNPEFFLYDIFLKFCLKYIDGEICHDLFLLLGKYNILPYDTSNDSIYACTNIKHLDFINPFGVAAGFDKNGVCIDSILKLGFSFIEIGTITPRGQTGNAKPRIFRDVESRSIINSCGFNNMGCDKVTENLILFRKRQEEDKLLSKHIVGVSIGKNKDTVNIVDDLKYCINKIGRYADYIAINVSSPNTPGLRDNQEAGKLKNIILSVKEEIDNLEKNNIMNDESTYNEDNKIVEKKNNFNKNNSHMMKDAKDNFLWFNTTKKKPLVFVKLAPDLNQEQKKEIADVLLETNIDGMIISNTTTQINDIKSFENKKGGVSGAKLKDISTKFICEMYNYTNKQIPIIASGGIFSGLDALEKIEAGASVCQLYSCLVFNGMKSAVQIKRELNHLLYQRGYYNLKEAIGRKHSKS

Regarding `CC(C)(C)OC(=O)CC[C@@]1(C(=O)N2CCOCC2)N=C(c2ccc(OCCCO)cc2)O[C@@H]1c1ccccc1`, the z-score is 0.861 in experiment [1]; -0.215 in experiment [2]; 0.317 in [3]; 0.414 in experiment [4]; 0.652 in experiment [5]; 1.08 (inactive) in [6]. Moreover, the z-score is -0.959 in experiment [7]; 0.609 in experiment [8]; 1.6 (inactive) in [9]; 0.957 in [10]; 0.0776 (inactive) in experiment [11]; 1.43 (inactive) in experiment [12]. Besides, the z-score was 0.732 (inactive) in experiment [14], 2.19 (inactive) in experiment [15], 0.869 (inactive) in experiment [16] and 1.53 in experiment [17]. For the same compound, the composite z-score in experiment [13] was 0.464 (inactive); in experiment [18], 0.105; in experiment [19] it was 1.6 (inactive); in the experiment on XIP peptide (Xip251-270), -0.326.

In the case of `COC(=O)C(CC#Cc1ccc2c(c1)[C@]1(C(=O)N2)[C@H](C(=O)O)[C@H]2C(=O)O[C@H](c3ccccc3)[C@H](c3ccccc3)N2[C@@H]1c1ccc(OCCO)cc1)C(=O)OC`, the z-score in [1] is 0.313; in [2] it was 1.27; in [3], -2.5; in experiment [4], -3.54; in experiment [5], -0.532; in experiment [6], 0.587 (inactive). Also, the z-score in experiment [7] is -0.746; in experiment [8], 0.171; in experiment [9], 0.7 (inactive); in experiment [10] it was 0.821; in experiment [11] it was -0.842 (inactive); in experiment [12] it was 1.22 (inactive). Besides, the z-score in experiment [14] was 0.338 (inactive); in experiment [15] it was 1.6 (inactive); in [16], 1.72 (inactive); in [17], -2.37. The composite z-score in experiment [13] was -15.4 (active); in experiment [18], -0.207; in [19], 1.68 (inactive); in the experiment with XIP peptide (Xip251-270), 0.836.

As to `C=C(C1=CCN(S(=O)(=O)c2ccc(C)cc2)C1)[C@@H](OC(C)=O)[C@@H]1CCCN1S(=O)(=O)c1ccccc1[N+](=O)[O-]`, the z-score was 1.9 in experiment [1]; -3.37 in [2]; -3.21 in experiment [3]; -4.14 in experiment [4]; 1.04 in [5]; 0.496 (inactive) in [6]. Moreover, the z-score in [7] is -1.21; in [8], -2.86; in experiment [9], 0.0974 (inactive); in [10], 0.174; in [11] it was -0.372 (inactive); in experiment [12] it was -7.03 (inactive). For the same compound, the z-score in [14] was 1.39 (inactive); in experiment [15], 2.93 (inactive); in [16] it was 1.38 (inactive); in experiment [17], -4.54. Besides, the composite z-score in experiment [13] is 1 (inactive); in experiment [18] it was -0.301; in experiment [19], 0.698 (inactive); in the experiment with XIP peptide (Xip251-270), -0.737.

For `C=CC[C@]1(C(=O)N2CCCCC2)COC(c2ccc(OCCCO)cc2)=N1`, the z-score in [1] was 1.98; in experiment [2] it was -2.29; in experiment [3], -3.6; in [4], -2.3; in [5], -0.223; in experiment [6], 0.322 (inactive). For the same compound, the z-score in experiment [7] is -0.749; in experiment [8], -0.435; in experiment [9], -0.585 (inactive); in experiment [10], 1.55; in experiment [11], -6.59 (inactive); in [12], -0.863 (inactive). The z-score was 0.474 (inactive) in [14], 2.98 (inactive) in experiment [15], 0.693 (inactive) in experiment [16] and 0.909 in experiment [17]. Further, the composite z-score in [13] is -0.0606 (inactive); in experiment [18], -0.17; in experiment [19] it was 0.502 (inactive); in the experiment on XIP peptide (Xip251-270) it was 0.54.

Take `C=CCNC(=O)[C@H]1[C@@H]2C(=O)O[C@@H](c3ccccc3)[C@@H](c3ccccc3)N2[C@@H](c2ccc(OCCO)cc2)[C@]12C(=O)Nc1ccc(C#CCCO)cc12`: the z-score in [1] was 2.12; in experiment [2] it was 1.05; in [3] it was 0.416; in experiment [4], 0.364; in experiment [5], 0.355; in experiment [6], 0.815 (inactive). The z-score in experiment [7] is -0.307; in experiment [8], 0.128; in experiment [9] it was 0.865 (inactive); in experiment [10], -0.0836; in experiment [11] it was -0.0378 (inactive); in [12], 0.806 (inactive). The z-score is 1.25 (inactive) in experiment [14], 0.645 (inactive) in experiment [15], 0.499 (inactive) in experiment [16] and 1.28 in experiment [17]. The composite z-score in [13] was 0.0436 (inactive); in experiment [18], -0.0371; in experiment [19], 0.331 (inactive); in the experiment on XIP peptide (Xip251-270), 0.81.

For the compound `CCCNC(=O)[C@@]1(Sc2ccc(C)cc2)CC(=O)N(Cc2cc(C(F)(F)F)cc(C(F)(F)F)c2)[C@@H]1c1ccc(CO)cc1I`, the z-score in experiment [1] was 0.66; in [2], 1.28; in experiment [3], -2.53; in [4], -1.3; in [5] it was 0.848; in experiment [6], 1.18 (inactive). In addition, the z-score was -0.649 in experiment [7]; -1.24 in experiment [8]; 0.0086 (inactive) in [9]; 1.05 in experiment [10]; -5.79 (inactive) in [11]; -1.68 (inactive) in experiment [12]. For the same compound, the z-score is -5 (inactive) in experiment [14], 0.961 (inactive) in [15], 1.4 (inactive) in experiment [16] and -1.55 in experiment [17]. The composite z-score is -0.684 (inactive) in [13], -0.0925 in [18], 0.459 (inactive) in experiment [19] and 0.816 in the experiment with XIP peptide (Xip251-270).

On to `C=CCN1C(=O)[C@@]2(O[C@@H](CCn3cc(CCO)nn3)[C@H]([Si](C)(C)c3ccc(OC)cc3)[C@H]2C)c2cc(NC(=O)c3ccc(OC)cc3)ccc21`, for which the z-score in [1] is 1.2; in experiment [2], -0.408; in experiment [3], -2.91; in experiment [4], -3.3; in experiment [5], 0.978; in [6], 0.659 (inactive). The z-score was -0.925 in experiment [7]; 0.212 in [8]; -1.27 (inactive) in experiment [9]; -0.322 in [10]; -4.11 (inactive) in [11]; -1.55 (inactive) in experiment [12]. The z-score in experiment [14] was 0.901 (inactive); in experiment [15], 1.55 (inactive); in experiment [16] it was 1 (inactive); in experiment [17] it was -1.51. In addition, the composite z-score in [13] is -0.118 (inactive); in experiment [18] it was -0.168; in experiment [19], -0.025 (inactive); in the experiment on XIP peptide (Xip251-270) it was 0.442.

With `COCCCNC(=O)[C@@]1(Cc2ccccc2)N=C(c2ccc(OCCCO)cc2)O[C@H]1c1ccccc1N=[N+]=[N-]`, the z-score in experiment [1] is 1.95; in experiment [2] it was -0.121; in experiment [3], -1.67; in experiment [4], -4.02; in experiment [5], 1.12; in experiment [6], 2.93 (inactive). For the same compound, the z-score in [7] is -1.1; in [8] it was -0.433; in experiment [9], -1.83 (inactive); in experiment [10] it was 0.357; in [11], 0.346 (inactive); in [12] it was -1.13 (inactive). Besides, the z-score in [14] was 2.42 (inactive); in [15], 1.22 (inactive); in [16] it was 0.18 (inactive); in experiment [17], -2.12. Besides, the composite z-score in experiment [13] is 1.37 (inactive); in experiment [18], 0.085; in experiment [19], 0.619 (inactive); in the experiment on XIP peptide (Xip251-270), -0.473.
